Hit rate of the full screen: of about 410,000 compounds, about 490 (0.12%) were called active. A call without a number means that no potency is given here. Not shown: some 1% with an inconclusive outcome. Calls follow the shape of the dose curve; as a rule, active = well fitted inhibition curve with a large enough effect; inconclusive = small, poorly fitted or top-dose-only effect; inactive = flat fitted curve, though single readings scatter. Many of the other results were omitted from the sample, so actives are more common in it than they were.
Molecular target: pyruvate kinase (Trypanosoma brucei) (UniProt Q57TT1)
Assay: qHTS of Trypanosoma Brucei Inhibitors; also: nearly all actives have a fitted effect of over 50% in size
Details: TbPYK enzyme, Kinase-Glo Plus ATP luminescence, 45 min; series mostly up to 76.8 µM
Excerpt: Members of the Trypanosomatidae family of parasitic protozoans cause a spectrum of diseases throughout the tropical and subtropical world. Sleeping sickness, caused by two subspecies of Trypanosoma brucei, is endemic to areas of sub-Saharan Africa, while Chagas' disease, a manifestation of Trypanosoma cruzi infection, is prevalent throughout Central and South America. In addition, many species of Leishmania are responsible for a range of cutaneous and visceral diseases, causing ulcers, destructive lesions and kalaazar, a lethal infection of the viscera. These diseases cause severe public health and economic burdens on populations that are often already caught in a tragic cycle of poverty, poor nutrition and disease. Collectively, parasites of the trypanosomatid family infect 30 million people worldwide (~500 million live in endemic areas), and account for ~130K deaths annually. Existing treatments have developed little in the past 50 years, and suffer from toxicity, poor efficacy and resistance; the goal of this project is to develop lead drugs that will be suitable for entry into pre-clinical trials.
Glycolysis in axenically cultured T. cruzi, representing the intracellular pathogenic stage, is also essential for these parasites. {Engel, 1987} This project aims to discover and optimize selective inhibitors of the glycolytic enzyme pyruvate kinase (PYK) from Trypanosoma brucei, the parasite that causes sleeping sickness. […] Trypanosomatid PYKs show significant differences from their human counterparts including only 47-50% sequence identity and different allosteric and activation properties.{Callens, 1992} To this end, a qHTS was done against the MLSMR to discover inhibitors.
NIH Molecular Libraries Probe Production Network [MLPCN]
NIH Chemical Genomics Center [NCGC]
PI Name: Malcolm Walkinshaw, University of Edinburgh
2 uL of TbPYK/substrate buffer (columns 1-3, 5-48) are dispensed into Greiner white solid bottom 1536-well assay plates; column 4 receives only TEA buffer as 0x TbPYK controls. Compounds are then transferred via Kalypsys pin tool equipped with 1536-pin array (10 nL slotted pins, V&P Scientific, San Diego, CA). Following addition of compound, 2 uL of ADP (130 uM final concentration, all columns) is added to initiate the reaction. The plates are then incubated at room temperature for 45 minutes. Kinase-Glo Plus reagent is added (3 uL) and plates incubated for 10 minutes, before being transferred to a ViewLux high-throughput CCD imager (PerkinElmer) wherein single end-point measurements of luminescence are acquired using a clear filter. All reagents are diluted in an assay buffer consisting of 50 mM TEA (pH 7.2), 100 mM KCl, 10 mM MgCl2, 0.05% BSA and 0.01% Tween-20.
All screening operations will be performed on a fully integrated robotic system (Kalypsys, San Diego, CA) containing one RX-130 and two RX-90 anthropomorphic robotic arms (Staeubli, Duncan, SC). Library plates will be screened starting from the lowest and proceeding to the highest concentration. Vehicle-only plates, with DMSO being pin-transferred to columns 5-48, will be inserted uniformly at the beginning and the end of each library in order to monitor and record any shifts in the background, which can be affected by reagent dispensers or loss in enzyme activity over time. Screening data will be corrected, normalized, and concentration-effect relationships will be derived by using publicly-available curve fitting algorithms developed in-house (http://ncgc.nih.gov/pub/openhts).
Potency is read from the fitted curve at half-maximal effect.

Row | Structure (SMILES) | Potency
1 | COC(=O)N1CCC2(CCCN(c3ccncc3)C2)CC1 | inactive
2 | O=c1c(-c2ccc(F)cc2)nc2cnc(N3CCOCC3)nc2n1-c1ccccc1 | inactive
3 | c1ccc(Cc2c(-c3ccco3)nc3c4ccccc4ccn23)cc1 | inactive
4 | Cc1ccc(C(=O)NCCc2nnc(SCC(=O)Nc3cccc(C(=O)O)c3)n2C)cc1 | inactive
5 | C[N+](C)(CCOc1ccccc1)Cc1cccs1 (tested in a mixture with another compound) | inactive
6 | O=C(c1cc(C(F)(F)F)cc(C(F)(F)F)c1)N1CCC2(CC1)CN(c1ccncc1)C2 | inactive
7 | O=C(O)[C@@H](S)[C@H](S)C(=O)O | inactive
8 | CN1CCCC(=C(c2cccs2)c2cccs2)C1 | inactive
9 | O=C(c1cc(C(F)(F)F)cc(C(F)(F)F)c1)N1CCC2(CCCN(Cc3ccncc3)C2)CC1 | inactive
10 | CC1(C)[C@H](O[C@H]2O[C@H](C(=O)O)[C@@H](O)[C@H](O)[C@H]2O[C@@H]2O[C@H](C(=O)O)[C@@H](O)[C@H](O)[C@H]2O)CC[C@@]2(C)[C@H]1CC[C@]1(C)[C@H]2C(=O)C=C2[C@H]3C[C@@](C)(C(=O)O)CC[C@]3(C)CC[C@]21C | inactive
11 | FC(F)(F)C1CCCN(c2nsc3ccccc23)C1 (stereo unspecified) | 6.31 µM (active)
12 | c1csc(CN2CCCC3(CCNCC3)C2)n1 | inactive
13 | Cc1ccc(NC(=O)Cn2sc3ccccc3c2=O)cc1 | 7.94 µM (active)
14 | O=C1c2c(O)cccc2[C@@H]([C@@H]2O[C@H](CO)[C@@H](O)[C@H](O)[C@H]2O)c2cc(CO)cc(O)c21 | inactive
15 | OCC(CO)NC1C[C@](O)(CO)[C@@H](O)[C@H](O)[C@H]1O (stereo partly specified) | inactive
16 | CN1CC(O)c2cc(N=NC(N)=O)c(O)cc21 (stereo unspecified) | inactive

Row | Structure (SMILES) | Potency
17 | CS(=O)(=O)N1CCC2(CC1)CN(c1ccncc1)C2 | inactive
18 | CCCCC1C(=O)NC(=O)N(C2CCCCC2)C1=O (stereo unspecified) | inactive
19 | O=C(N/N=C/c1ccc([N+](=O)[O-])o1)c1cc([N+](=O)[O-])cc([N+](=O)[O-])c1O | inactive
20 | CCc1cc(-c2nnc(SCC(=O)NC3CC3)n2C)cs1 | inactive
21 | Cc1cccc(C)c1NC(=O)NC1=CCCN1C | inactive
22 | CCOc1ccc(N2C(=O)/C(=C/c3ccc(C)o3)N(C)C2=S)cc1 | 28.2 µM (active)
23 | CCc1cc(-c2n[nH]c(=S)n2CC(C)C)cs1 | 3.16 µM (active)
24 | O=P(O)(O)OC[C@H](O)CO | inactive
25 | CNC(=O)NC(=O)CSc1nnc(-c2ccc(F)cc2)n1CC1CCCO1 (stereo unspecified) | inactive
26 | CO[C@]12CC[C@@]3(C[C@@H]1[C@](C)(O)C(C)(C)C)[C@@H]1Cc4ccc(O)c5c4[C@@]3(CCN1CC1CC1)[C@H]2O5 | inactive
27 | O=S(=O)(c1ccccc1)N1CCC2(CC1)CN(Cc1nccs1)C2 | inactive
28 | Cc1ccc(-c2ncc(Cl)cc2-c2ccc(S(C)(=O)=O)cc2)cn1 | inactive
29 | CO/N=C(\C(=O)N[C@@H]1C(=O)N2C(C(=O)O)=C(Cn3nnc(C)n3)CS[C@H]12)c1csc(N)n1 | inactive
30 | CCOC(=O)Cc1cccc(-c2cc(CCCCCCc3ccc(O[C@H]4O[C@H](COC(C)=O)[C@@H](OC(C)=O)[C@H](OC(C)=O)[C@@H]4OC(C)=O)c(-c4cccc(CC(=O)OCC)c4)c3)ccc2O[C@H]2O[C@H](COC(C)=O)[C@@H](OC(C)=O)[C@H](OC(C)=O)[C@@H]2OC(C)=O)c1 | inactive
31 | CCOC(=O)c1ccc(NC2=CC(c3ccc(OCC)cc3)N(c3ccc(C(=O)OCC)cc3)C2=O)cc1 (stereo unspecified) | inactive

Reference: PubChem BioAssay AID624173 (National Center for Advancing Translational Sciences (NCATS), 2012)
